HCV inhibitor – HCV inhibition | Potency, µM (titrated, usually from 41.8 µM), for inactives: at the highest dose activity change, negative = inhibition, hits mostly inhibitors | 3.4% of 340,000 active | AID 651820 | Huh7.5.1 HCVcc-Cre infection, luciferase reporter, 44 h; active = well fitted inhibition curve with a large enough effect; inconclusive = small, poorly fitted or top-dose-only effect, or another doubt; inactive = no such curve, though single readings can be large or run the other way; note: potency is the fitted concentration of half-maximal effect; % is set by controls: 0 for no effect and ±100 for the full control effect
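HCVcc-Cre virus at an moi near 0.5 was added right after compound to cells cultured 4 h from seeding (1,000 cells/well). Luciferase activity was determined 44 h later, 15 min after substrate addition at RT.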
SARS PLpro yeast – SARS-CoV PLP inhibition in yeast. Potency, µM (highest dose often 32.9 µM), for inactives: at the top dose activity, positive = growth rescue, actives largely listed as activators. S. cerevisiae expressing SARS-CoV PLpro, growth rescue. 0.19% of 330,000 active; calls by dose curve; note: potency is the fitted concentration of half-maximal effect; 0% is about no effect; nearly all actives have a fitted effect of over 55% in size
LASV entry inh – blocks Lassa virus binding to or entry into cells; Lassa virus pseudotype entry inhibition, cell reporter; Potency, µM (series often up to 37.9 µM), inactives show at the highest dose activity change, negative = inhibition, hits mostly inhibitors; 1.2% of 300,000 active; calls by dose curve; tested in HEK293 cells; note: potency is the fitted concentration of half-maximal effect; % is set by controls: 0 for no effect and ±100 for the full control effect; nearly all actives have a fitted effect of over 50% in size
Marburg entry inh – blocks Marburg virus binding to or entry into cells. Marburg virus pseudotyped entry inhibition, cell reporter. Potency, µM (doses to about 37.8 µM), for the others: at the top dose activity change, negative = inhibition, hits mostly inhibitors. 1.8% of 300,000 active. AID 540276; calls by dose curve; tested in HEK293 cells; note: potency is the fitted concentration of half-maximal effect; % is set by controls: 0 for no effect and ±100 for the full control effect
HCMV inh – inhibitors of human cytomegalovirus; 4.5% of 410,000 active; HFF cells, HCMV-luciferase reporter, 72 h; stronger effect = lower value; AID 1259415; activity change, negative = inhibition, % at 57.5 µM; in the data active = activity change below about -60%; inconclusive = no clear call, values can overlap the other calls; inactive = above about -39%; note: % is set by controls: 0 for no effect and ±100 for the full control effect
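Inhibition of viral replication was scored as loss of reporter luminescence in HFFs infected with HCMV-luciferase (MOI 1 PFU/cell) for 72 h; compounds tested at 2 doses, normalized to buffer and Salinomycin controls.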
FMDV antiviral – antivirals against foot and mouth disease virus | Potency, µM (titrated, usually from 57.9 µM), for inactives: at the top dose activity change, negative = inhibition, most hits filed as inhibitors | FMDV antiviral cell-based qHTS | 1.2% of 410,000 active; calls by dose curve; tested in HEK293T cells; note: read-out not given here; potency is the fitted concentration of half-maximal effect; % is set by controls: 0 for no effect and ±100 for the full control effect; nearly all actives have a fitted effect of over 45% in size
* = called active by the depositor; ? = inconclusive; . = no result given; [ ] = dose if it differs, or a comment. Sampled rows, rich in hits. Any-hit rate of the full collection: about 8%.

SMILES	HCV inhibitor	SARS PLpro yeast	LASV entry inh	Marburg entry inh	HCMV inh	FMDV antiviral
Fc1ccccc1COc1ccc(Br)cc1CNCc1ccncc1	-13.3%	-30.6%	-18.8%	?	-23.9	31.6µM*
CC1(C)Cc2c(c(N3CCOCC3)nc3sc4c(NN)ncnc4c23)CS1	?	2.3%	-10.1%	?	-88.2*	-5.2%
N[C@@H]1CCN(O)C1=O	.	.	.	1.1%	.	-6.5%
Fc1ccc(COc2cccc(CNCc3ccncc3)c2)cc1	?	-0.8%	-10.9%	6.31µM*	-71.1*	-22.5%
N[C@H](Cc1ccc(N(CCCl)CCCl)cc1)C(=O)O	.	.	.	5.8µM*	.	.
COc1ccc(-n2nc(C(=O)Nc3ccc(C)cn3)c3c4ccccc4n(C)c3c2=O)cc1	.	.	?	-2.1%[46.1 µM]	12.4	-12.2%
CCNC(=O)COC(=O)c1cc(C)n(-c2ccccc2)c1C	6.8%	0.8%	5.1%[46.1 µM]	3.9%[46.1 µM]	1.9	-2.3%
O=[N+]([O-])c1cccc(/C=C/c2ccccn2)c1	12.6µM*	-0.6%	.	.	48.7	31.7%
Cc1ccc(C(CC(=O)NCC2(c3ccccc3)CCCC2)c2ccccc2)c(O)c1 (stereo not given)	.	.	?	?	-15.2	7.94µM*
Cc1ccc(CN(Cc2cc3cc4c(cc3[nH]c2=O)OCCO4)Cc2nnnn2Cc2ccco2)cc1	?	2.8%	?	?	-34.1	-14.0%
COc1ccc(NC(=O)CNC(=O)c2ccc([N+](=O)[O-])cc2)cc1	20.9%	0.1%	-4.2%	-15.1%[46.1 µM]	?	-7.4%
Cc1ccc(N=c2ssnc2Cl)cc1	10.2%	-45.3%	?	-23.6%	-19.7	-17.2%
O=C(/C=C/c1cn(-c2ccccc2)nc1-c1cccnc1)N1CCCCC1	?	-0.7%	.	.	-60.2*	?
CC(C)C(=O)NC(=S)Nc1ccc(S(=O)(=O)N(C)Cc2ccccc2)cc1	?	.	?	?	-0.1	-26.9%
Cc1ccc(Cl)cc1N1CCN(C(=O)C2CCN(c3nnc(-n4cccc4)s3)CC2)CC1	12.6µM*	-17.4%	.	.	?	?
Cc1sc(NC(=O)/C=C/c2ccc3c(c2)OCO3)nc1-c1ccccc1	?	20.9%	?	?	?	6.31µM*
CCOc1ccc(-n2c(C)nc3cc(C(=O)NCC4CCCO4)ccc32)cc1 (stereo not given)	4.4%	-3.4%	5.01µM*	?	-35.4	1.7%
Cc1ccc(/C=N/NC(=O)c2ccccc2OCc2ccc(F)cc2)o1	10µM*	-46.4%	2.1%	-20.2%	?	-33.4%
CC(C)CNc1nnnc2c1sc1nc(N3CCOCC3)c3c(c12)CC(C)(C)SC3	10µM*	-7.8%	14.1µM*	?	?	?
CC(=O)NCc1ccc(C(=O)CCl)cc1	?	4.3%	-8.3%[46.1 µM]	18.2%[46.1 µM]	-23.0	31.6µM*
O=Cc1cccn1-c1ccc2ccccc2c1	0.3%	-1.2%	.	.	?	46.7%
O=C(C1CCCN(Cc2ccc(Br)cc2)C1)N1CCCCC1 (stereo not given)	11.2µM*	1.0%	.	.	?	?
CCCN(CC(=O)Nc1ccccc1OC)C(=O)c1ccc2[nH]c3c(c2c1)CC(C)CC3 (stereo not given)	7.94µM*	-2.1%	?	?	-3.9	?
COc1cc(COc2ccc3c(C)c(Cc4ccccc4)c(=O)oc3c2C)cc(OC)c1OC	6.31µM*	0.7%	-1.1%	?	25.9	?
CCOC(=O)c1sc(NC(=O)CC(C)c2ccccc2)nc1C (stereo not given)	?	8.9%	?	5.62µM*	-4.1	-24.4%
SMILES	HCV inhibitor	SARS PLpro yeast	LASV entry inh	Marburg entry inh	HCMV inh	FMDV antiviral
Cc1c(C)c2ccc(OCc3ccc(C(=O)O)o3)c(C)c2oc1=O	19.0%	-6.5%	4.11µM*	?	-101.2*	17.8µM*
COC(=O)c1ccc2nc(-c3ccc4c(c3)OCO4)cn2c1	0.8%	-0.4%	2µM*	?	-8.7	0.0%
O=[N+]([O-])c1nn(-c2ccc3c(c2)OCCO3)n(O)c1=NC1CCN(Cc2ccccc2)CC1	?	1.8%	.	.	-34.6	4.0%
CCCc1nnc(NC(=O)c2nc(SCC)ncc2Cl)s1	.	.	2.7%[46.1 µM]	-15.1%[46.1 µM]	-2.9	-16.8%
Nc1c(N(Cc2ccco2)C(=O)c2ccc(Br)cc2)c(=O)[nH]c(=O)n1Cc1ccccc1	?	-4.9%	.	.	84.9	13.7%
Cc1cc(O)c2c(c1)C(=O)C13C(=C2O)C(=O)[C@H]2[C@@H](O)[C@@H]1[C@H]1[C@H](O)[C@@H]3C(=O)C3=C(O)c4c(O)cc(C)cc4C(=O)C312 (stereo not given in full)	10µM*	1.7%	.	.	.	-2.8%
CC(C)CN(C(=O)CN1CC=C(c2ccccc2)CC1)c1c(N)n(CC(C)C)c(=O)[nH]c1=O	3.55µM*	0.8%	-1.5%[46.1 µM]	-10.6%	-38.8	-5.4%
Cc1ccc(C)c(N2CCN(CCCNC(=O)Cn3cc4c(n3)CCCCC4)CC2)c1	5.62µM*	-8.5%	.	-1.4%	-30.4	?
CC(C)C[C@@H](CN1CCC[C@@H]1CN1C(=O)C(=O)NC[C@@H]1Cc1ccccc1)N1C[C@H](Cc2ccc(O)cc2)N(CC2CCCCC2)C(=O)C1=O	-14.3%	.	.	.	?	-10.3%
COc1ccc(-c2nnc(COc3ccc4ccccc4c3)o2)cc1OC	?	-3.3%	20.6µM*	?	-8.2	-19.1%
CC(=O)c1cn(Cc2ccccc2C#N)c2ccccc12	2.51µM*	0.6%	3.55µM*	?	-65.2*	?
Cc1ccc(-c2c(C)n3c4c(=O)n(C)c(=O)n(C)c4nc3n2CCO)cc1	.	.	?	.	?	17.8µM*
Cc1ccc(-c2c(C#N)c(N)n3c(nc4ccccc43)c2C#N)cc1	?	-24.0%	?	?	-72.3*	?
O=C(Nc1ccc(F)cc1)c1csc(C(O)Cc2ccccc2)n1 (stereo not given)	.	.	.	.	49.5	.
CCOc1ccccc1C(=O)NC1(C(F)(F)F)C(=O)Nc2c1c(=O)[nH]c(=O)n2-c1ccccc1 (stereo not given)	.	.	-18.0%[46.1 µM]	?	4.5	?
COc1ccc(/C=N/OCC(=O)NCC(C)C)c(OC)c1	-11.4%	1.3%	-14.2%[46.1 µM]	11.6%[46.1 µM]	-34.4	-17.1%
CC(=O)c1ccc(NC(=O)C2CCC(CNS(=O)(=O)c3cccc4nsnc34)CC2)cc1 (stereo not given)	.	.	23.8%[46.1 µM]	18.7%[46.1 µM]	20.3	-9.5%
COC(=O)c1ccccc1CON1C(=O)C(C)(C)N(OCc2ccccc2C(=O)OC)C(=O)C1(C)C	14.1µM*	-0.1%	-18.7%	-21.9%	8.9	-24.6%
Cc1cc(Cl)n2c(nc3ccccc32)c1C#N	?	-34.3%	?	4.47µM*	-22.5	7.94µM*
CCc1nc(N(CC)CC)c2oc3ccccc3c2n1	?	-0.2%	-9.1%	-18.1%	-27.7	?

Source: PubChem BioAssay (National Center for Advancing Translational Sciences (NCATS))
